# According to PubChem BioAssay (NCATS):
# Results filed as inconclusive are left out. Calls of active or inactive are those of the source. Unless noted, calls come from the whole dose curve.
# Tests used:
# [1] = target: Estrogen receptor (Homo sapiens) (UniProt P03372); assay: qHTS assay for small molecule antagonists of estrogen receptor alpha signaling (AID 588513; active = well fitted curve in the direction sought with a large enough effect in the signal ratio, with a control signal flat, not every such curve was filed as active; the % refers to the signal ratio; note: % is set by controls: 0 for no effect and ±100 for the full control effect)
# How it was run: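 Fluorescence from CCF4 substrate after 2 h at room temperature gave reporter activity; cells had been exposed to compound and 0.5nM 17-beta-estradiol for 18 h at 37 C. Hill-equation fitting yielded IC50 and maximal response.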
# [2] = qHTS assay for small molecule antagonists of peroxisome proliferator-activated receptor delta signaling (AID 588535); details: HEK293T PPARd-UAS-bla, beta-lactamase FRET ratio, 18 h; 460 nm channel;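 note: cells co-treated with a PPAR-delta agonist as stimulator during compound exposure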
# How it was run: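 Cells were seeded at 4000 per well in assay medium containing 2% charcoal/dextran FBS and held 5 hrs at 37 C. Compounds were then added for 18 hrs. CCF4 substrate was applied for 2 hrs at room temperature before fluorescence reading.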
# [3] = target: Vitamin D3 receptor (Homo sapiens) (UniProt P11473); assay: qHTS assay for small molecule antagonists of vitamin D receptor signaling (AID 588541);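 note: receptor activated by calcitriol during compound treatment; series mostly up to about 77 µM; % is set by controls: 0 for no effect and ±100 for the full control effect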
# How it was run: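 VDR-UAS-bla HEK293T cells in 2% charcoal-stripped FBS were stimulated with 1-alpha,25-dihydroxyvitamin D3 (3 nM final) plus compound for 16 h at 37 C. The beta-lactamase CCF4 readout was normalized to 50 nM agonist and DMSO, and Hill fits gave IC50.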
# [4] = target: Vitamin D3 receptor (Homo sapiens) (UniProt P11473); assay: qHTS assay for small molecule agonists of vitamin D receptor signaling (AID 588543);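 note: 0% = DMSO basal and 100% = reference agonist control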
# How it was run: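 Reporter cells (HEK293T, VDR-UAS-bla) were seeded in medium with 2% charcoal-stripped serum and incubated 5 h, then compounds in concentration series were added for 16 h at 37 °C. Stimulation was scaled between DMSO basal and 50 nM 1α,25-dihydroxyvitamin D3.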
# [5] = qHTS assay for small molecule agonists of retinoid X receptor alpha signaling (AID 588544); details: HEK293T RXRa-UAS-bla, beta-lactamase reporter, 18 h; 530 nm emission;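 for activation: 0% = DMSO basal wells and 100% = reference agonist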
# [6] = target: Retinoic acid receptor RXR-alpha (Homo sapiens) (UniProt P19793); assay: as above
# [7] = target: Thyroid hormone receptor beta (Homo sapiens) (UniProt P10828); assay: qHTS assay for small molecule agonists of thyroid hormone receptor beta signaling (AID 588545);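 note: 0% = DMSO only and 100% = 10 nM T3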
# How it was run: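 Efficacy and EC50 values derive from Hill fits of qHTS titration data, normalized to 10 nM T3 and DMSO-only wells. HEK 293 reporter cells were stimulated for 18 hrs at 37 C, with beta-lactamase activity measured by CCF4 fluorescence.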
# [8] = qHTS assay for small molecule antagonists of retinoid X receptor alpha signaling (AID 588546; active = well fitted inhibition curve with a large enough effect in the signal ratio, with a control signal flat, not every such curve was filed as active; the % refers to the signal ratio;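 note: cells stimulated with 9-cis-retinoic acid as agonist; % is set by controls: 0 for no effect and ±100 for the full control effect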); details: HEK293T RXRa-UAS-bla, beta-lactamase ratio, antagonist mode; measured here: W530 green channel, cytotoxicity proxy
# How it was run: (§1)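 Beta-lactamase reporter inhibition, read as CCF4 fluorescence ratio (ex 405, em 460/530 nm) after 2 h at RT. HEK293T UAS-bla cells, 2500/well, were stimulated with 9-cis-RA at 500 or 100 nM final alongside test compound for 18 h at 37 C.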
# [9] = target: Retinoic acid receptor RXR-alpha (Homo sapiens) (UniProt P19793); assay: as above; details: HEK293T RXRa-UAS-bla, beta-lactamase ratio, antagonist mode
# How it was run: as §1
# [10] = qHTS assay for small molecule activators of the nuclear factor-kappa B (NF-kB) signaling pathway (AID 651749; active = well fitted activation curve with a large enough effect in the signal ratio; the % refers to the signal ratio; note: series mostly up to about 77 µM; % of control where 0% means no effect); details: NF-kB-bla ME-180 cells, beta-lactamase FRET ratio, 16 h; activation: stronger effect = higher value
# How it was run: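 Incubation lasted 16 hr at 37C in 5% CO2 after 23 nL compound addition to ME-180 NF-kB-bla cells. Activation appears as beta-lactamase-mediated FRET loss.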
# [11] = qHTS assay for environmental chemicals that activate the Aryl hydrocarbon Receptor (AhR) signaling pathway (AID 651777; active = well fitted curve in the direction sought with a large enough effect; an effect the other way counts as inactive or inconclusive; note: % of control where 0% means no effect; nearly all actives have a fitted effect of over 15% in size); details: 1A2-DRE human hepatoma cells, luciferase, 24 h; activation: stronger effect = higher value
# How it was run: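 Quantitative HTS in stably transfected human liver-derived cells whose luciferase gene sits downstream of the CYP1A2 promoter and dioxin response element. After 24 hr exposure at 37 C, One-Glo luminescence was measured.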
# [12] = target: Peroxisome proliferator-activated receptor alpha (Homo sapiens) (UniProt Q07869); assay: qHTS assay for small molecule agonists of the peroxisome proliferator-activated receptor alpha (PPARalpha) signaling pathway (AID 651778; active = well fitted curve in the direction sought with a large enough effect; an effect the other way counts as inactive or inconclusive; note: % of control where 0% means no effect); details: PathHunter PPARalpha complementation, chemiluminescence, 6 h; max response: stronger effect = higher value
# How it was run: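 Enzyme-fragment complementation assay in which ligand-bound PPARalpha translocates and forms an active enzyme that generates chemiluminescence. Cells were plated overnight, exposed to compound for 6 hr at 37 C, and then given detection reagent for 60 min at room temperature.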
# [13] = qHTS assay for small molecule agonists of the antioxidant response element (ARE) signaling pathway measured by Nrf2-dependant transcriptional activity - cell viability counter screen (AID 720653; active = well fitted curve in the direction sought with a large enough effect in the repeat runs; an effect the other way counts as inactive or inconclusive; note: % is set by controls: 0 for no effect and ±100 for the full control effect); details: ARE-bla HepG2 viability, CellTiter-Glo ATP luminescence, 16 h; max response: stronger effect = lower value
# How it was run: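 ARE-bla HepG2 cells treated with compounds for 16 h at 37C; this counter screen measures viability as intracellular ATP by CellTiter-Glo luminescence after 30 min at room temperature.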
# [14] = qHTS assay for cell viability of HEK293 cells (AID 743288; active = well fitted curve in the direction sought with a large enough effect; an effect the other way counts as inactive or inconclusive; note: % is set by controls: 0 for no effect and ±100 for the full control effect; nearly all actives have a fitted effect of over 50% in size); details: ATP luminescence (CellTiter-Glo), 18 h; max response: stronger effect = lower value
# How it was run: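 HEK293 parental, 2,000 cells/well; ≥5 h pre-incubation 37 C; pintool compound addition; 18 h, 37 C; CellTiter-Glo 30 min RT; luminescence read.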
# [15] = qHTS assay for cell viability of the p53RE-bla HCT-116 cell line (AID 743292; active = well fitted curve in the direction sought with a large enough effect; an effect the other way counts as inactive or inconclusive; note: % is set by controls: 0 for no effect and ±100 for the full control effect; nearly all actives have a fitted effect of over 55% in size)
# How it was run: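 Viability of compound-treated p53RE-bla HCT-116 cells is taken from ATP-dependent luciferase luminescence. Treatment lasts 16 h at 37 C after a 5 h settling period; detection follows 30 min at room temperature.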
# [16] = target: Nuclear receptor subfamily 1 group I member 2 (Rattus norvegicus) (UniProt Q9R1A7); assay: qHTS assay for small molecule activators of the rat pregnane X receptor (rPXR) signaling pathway (AID 651751; call rule not given here; note: 0% is about no effect); details: rPXR reporter cells, luciferase (One-Glo), 24 h
# [17] = qHTS assay for small molecule activators of the human pregnane X receptor (PXR) signaling pathway (AID 720659; call rule not given here; note: 0% is about no effect)
# [18] = target: Estrogen receptor (Homo sapiens) (UniProt P03372); assay: qHTS assay for small molecule agonists of estrogen receptor alpha signaling (AID 588514);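 note: 0% = vehicle only and 100% = reference agonist; nearly all actives have a fitted effect of over 70% in size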
# How it was run: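 ER-alpha-UAS-bla GripTite HEK 293 cells in medium with 2% charcoal/dextran-treated FBS were treated with compound titrations at 37 C for 18 hrs; beta-lactamase reporter read by CCF4 fluorescence after 2 hrs at RT.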
# [19] = target: Thyroid hormone receptor beta (Homo sapiens) (UniProt P10828); assay: qHTS assay for small molecule antagonists of thyroid hormone receptor beta signaling (AID 588547; active = well fitted inhibition curve with a large enough effect in the signal ratio, with a control signal flat, not every such curve was filed as active; the % refers to the signal ratio); details: TR-UAS-bla HEK293, beta-lactamase ratio, antagonist mode, 18 h
# How it was run: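 TR-UAS-bla GripTite HEK293 cells in 2% charcoal/dextran FBS medium; compounds 0.59 nM to 92 uM with T3 at 0.4nM final, 18 h at 37 C. Beta-lactamase read by CCF4 fluorescence (460/530 nm); Hill fits gave IC50 and efficacy.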
# [20] = qHTS assay for small molecule agonists of the antioxidant response element (ARE) signaling pathway measured by Nrf2-dependant transcriptional activity (AID 720636; active = well fitted curve in the direction sought with a large enough effect in the repeat runs; an effect the other way counts as inactive or inconclusive; note: % of control where 0% means no effect)
# How it was run: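 Quantitative HTS format in HepG2 cells stably expressing an ARE-luciferase reporter; 16 hr compound treatment at 37 C, luciferase signal detected with ONE-Glo.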
# Sequence of Vitamin D3 receptor (Homo sapiens) (P11473 whole entry, looked up): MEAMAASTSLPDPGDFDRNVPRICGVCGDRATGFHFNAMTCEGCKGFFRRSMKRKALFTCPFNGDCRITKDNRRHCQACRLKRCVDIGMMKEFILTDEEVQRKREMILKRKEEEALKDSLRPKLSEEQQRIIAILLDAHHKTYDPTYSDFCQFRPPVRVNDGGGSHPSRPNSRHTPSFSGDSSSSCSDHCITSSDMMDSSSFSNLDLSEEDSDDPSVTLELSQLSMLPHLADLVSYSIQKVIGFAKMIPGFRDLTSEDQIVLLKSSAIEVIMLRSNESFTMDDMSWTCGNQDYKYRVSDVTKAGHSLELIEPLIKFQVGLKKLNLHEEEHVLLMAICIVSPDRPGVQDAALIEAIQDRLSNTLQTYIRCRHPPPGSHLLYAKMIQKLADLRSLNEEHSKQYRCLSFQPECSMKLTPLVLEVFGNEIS
# Sequence of Estrogen receptor (Homo sapiens) (P03372 whole entry, looked up): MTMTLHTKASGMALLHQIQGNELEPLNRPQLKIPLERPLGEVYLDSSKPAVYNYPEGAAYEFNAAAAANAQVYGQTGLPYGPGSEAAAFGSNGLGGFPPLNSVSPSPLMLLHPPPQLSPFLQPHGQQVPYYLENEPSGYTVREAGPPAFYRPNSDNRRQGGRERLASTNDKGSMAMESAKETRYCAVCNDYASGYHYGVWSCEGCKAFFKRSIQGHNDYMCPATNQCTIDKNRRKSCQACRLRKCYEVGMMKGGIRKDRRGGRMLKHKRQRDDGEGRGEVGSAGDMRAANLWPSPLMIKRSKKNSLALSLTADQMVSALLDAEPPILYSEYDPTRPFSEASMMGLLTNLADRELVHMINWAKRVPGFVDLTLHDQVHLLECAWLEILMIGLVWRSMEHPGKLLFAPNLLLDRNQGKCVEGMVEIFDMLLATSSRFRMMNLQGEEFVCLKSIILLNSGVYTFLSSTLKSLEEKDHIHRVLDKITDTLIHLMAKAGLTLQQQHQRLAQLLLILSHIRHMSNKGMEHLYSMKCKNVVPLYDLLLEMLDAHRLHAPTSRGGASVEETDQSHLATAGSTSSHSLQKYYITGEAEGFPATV
# Sequence of Peroxisome proliferator-activated receptor alpha (Homo sapiens) (Q07869 whole entry, looked up, the tested form may be a part): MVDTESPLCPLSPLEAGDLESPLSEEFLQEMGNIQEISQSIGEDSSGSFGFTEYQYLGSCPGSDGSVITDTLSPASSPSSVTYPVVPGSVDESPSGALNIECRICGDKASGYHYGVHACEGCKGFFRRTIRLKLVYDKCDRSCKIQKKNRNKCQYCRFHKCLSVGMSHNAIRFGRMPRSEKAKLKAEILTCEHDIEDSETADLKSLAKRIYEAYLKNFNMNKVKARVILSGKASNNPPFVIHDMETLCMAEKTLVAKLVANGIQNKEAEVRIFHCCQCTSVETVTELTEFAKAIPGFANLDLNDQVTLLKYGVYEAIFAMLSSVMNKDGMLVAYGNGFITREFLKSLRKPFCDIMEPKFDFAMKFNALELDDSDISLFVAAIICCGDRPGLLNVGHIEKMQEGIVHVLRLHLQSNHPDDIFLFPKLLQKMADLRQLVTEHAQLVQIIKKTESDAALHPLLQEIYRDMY
# Sequence of Retinoic acid receptor RXR-alpha (Homo sapiens) (P19793 whole entry, looked up): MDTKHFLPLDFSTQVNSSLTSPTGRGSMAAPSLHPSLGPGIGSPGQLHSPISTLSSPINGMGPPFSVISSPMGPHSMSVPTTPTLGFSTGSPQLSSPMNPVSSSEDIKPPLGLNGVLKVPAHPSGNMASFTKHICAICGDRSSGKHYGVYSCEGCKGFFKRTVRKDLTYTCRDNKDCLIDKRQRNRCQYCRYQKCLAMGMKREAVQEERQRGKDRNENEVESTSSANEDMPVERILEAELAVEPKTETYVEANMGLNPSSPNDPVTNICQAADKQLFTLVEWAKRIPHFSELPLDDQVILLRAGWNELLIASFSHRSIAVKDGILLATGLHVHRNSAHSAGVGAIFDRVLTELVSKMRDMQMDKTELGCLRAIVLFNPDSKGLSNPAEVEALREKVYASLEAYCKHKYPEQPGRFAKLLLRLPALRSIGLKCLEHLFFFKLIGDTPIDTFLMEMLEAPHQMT
# Sequence of Thyroid hormone receptor beta (Homo sapiens) (P10828 whole entry, looked up): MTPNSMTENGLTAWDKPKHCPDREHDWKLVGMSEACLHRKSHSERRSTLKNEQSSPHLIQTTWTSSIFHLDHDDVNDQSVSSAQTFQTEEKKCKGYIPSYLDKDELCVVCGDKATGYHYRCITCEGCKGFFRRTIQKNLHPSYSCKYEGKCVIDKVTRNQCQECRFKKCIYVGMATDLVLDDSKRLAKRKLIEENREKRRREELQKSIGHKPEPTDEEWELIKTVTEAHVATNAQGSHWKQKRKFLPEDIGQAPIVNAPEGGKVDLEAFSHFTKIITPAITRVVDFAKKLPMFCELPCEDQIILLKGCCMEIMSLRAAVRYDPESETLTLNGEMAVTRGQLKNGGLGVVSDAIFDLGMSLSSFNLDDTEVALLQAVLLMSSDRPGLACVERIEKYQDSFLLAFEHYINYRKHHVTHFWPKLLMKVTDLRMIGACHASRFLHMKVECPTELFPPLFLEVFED
# Sequence of Nuclear receptor subfamily 1 group I member 2 (Rattus norvegicus) (Q9R1A7 whole entry, looked up): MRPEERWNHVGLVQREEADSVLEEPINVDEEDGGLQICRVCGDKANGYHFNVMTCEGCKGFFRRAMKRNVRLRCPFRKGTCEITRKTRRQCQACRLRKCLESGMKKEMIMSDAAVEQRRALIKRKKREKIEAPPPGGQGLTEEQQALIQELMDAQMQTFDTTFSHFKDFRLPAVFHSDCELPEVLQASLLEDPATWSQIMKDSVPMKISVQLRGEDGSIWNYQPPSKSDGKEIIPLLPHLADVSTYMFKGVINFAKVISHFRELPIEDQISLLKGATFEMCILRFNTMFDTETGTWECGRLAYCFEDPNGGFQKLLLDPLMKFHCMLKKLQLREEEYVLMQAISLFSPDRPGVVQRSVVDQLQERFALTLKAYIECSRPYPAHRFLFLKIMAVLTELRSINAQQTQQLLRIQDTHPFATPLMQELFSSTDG
SMILES,Potency [1],max response [2] [%],Potency [3],outcome [4],max response [5] [%],Potency [6],Potency [7],max response [8] [%],max response [9],activation [10],activation [11],max response [12],max response [13],max response [14],Potency [15],max response [16],outcome [17],Potency [18],activity change % (negative = inhibition) [19],Potency [20]
CC1(C)C(=O)NC(=O)N1CO,inactive,11.7,inactive,inactive,-10.3,inactive,inactive,-6.79,-4.89% (inactive),-2.55% (inactive),1.93% (inactive),-1.57% (inactive),-2.23% (inactive),-2.85% (inactive),inactive,1.33% (inactive),inactive,,,
CN(C)C(=O)Nc1ccccc1,inactive,13.2,inactive,inactive,-10.1,inactive,inactive,-0.672,-1.05% (inactive),-1.78% (inactive),2.58% (inactive),-2.12% (inactive),1.07% (inactive),1.22% (inactive),inactive,1.09% (inactive),inactive,inactive,-24.6% (inactive),inactive
CC(=O)N(CCN(C(C)=O)C(C)=O)C(C)=O,,30.1,inactive,inactive,-4.71,inactive,inactive,-2.01,-5.17% (inactive),-1.08% (inactive),-3.27% (inactive),0.299% (inactive),-1.28% (inactive),-0.359% (inactive),inactive,-0.996% (inactive),inactive,inactive,-8.71% (inactive),
CCCCCCCCCCCCCCCCN(C)C,inactive,-16.5,,,-18.2,inactive,inactive,-9.65,-24.8% (inactive),,0.752% (inactive),-0.399% (inactive),-13% (inactive),-6.67% (inactive),inactive,2.85% (inactive),inactive,,,inactive
CC(C)(C)c1ccc(O)c(C(C)(C)C)c1,inactive,,inactive,inactive,-10.9,inactive,,-6.68,-3.49% (inactive),-1.75% (inactive),,8.37% (inactive),-2.61% (inactive),-8.41% (inactive),inactive,6.32% (inactive),,,5.44% (inactive),inactive
COC(=O)c1ccc(C(=O)OC)cc1,inactive,,inactive,inactive,-4.51,inactive,inactive,-0.742,-16.3% (inactive),-0.624% (inactive),,,-4.69% (inactive),-3.92% (inactive),inactive,2.11% (inactive),,inactive,,
O=C(O)CN(CCO)CCN(CC(=O)O)CC(=O)O,,6.54,inactive,inactive,-15.4,inactive,inactive,-2.45,-2.39% (inactive),-1.52% (inactive),-0.73% (inactive),,-1.05% (inactive),-11.1% (inactive),inactive,1.3% (inactive),inactive,inactive,-8.14% (inactive),inactive
Oc1ccc2ccccc2c1N=Nc1ccccc1,inactive,,,,,,,-13.8,-15.2% (inactive),0.732% (inactive),,0.672% (inactive),-25.3% (inactive),-20.8% (inactive),inactive,5.24% (inactive),,,,
COC(=O)c1cccc(C)c1S(=O)(=O)NC(=O)Nc1nc(OCC(F)(F)F)nc(N(C)C)n1,,78.8,inactive,inactive,,,inactive,-7.48,-20.9% (inactive),0.0138% (inactive),2.46% (inactive),-1.42% (inactive),-9.65% (inactive),,inactive,-6.52% (inactive),inactive,inactive,11.3% (inactive),inactive
CCCCOCC(C)OCC(C)O (stereo not given),inactive,-19.2,inactive,inactive,-14.7,inactive,inactive,-15.5,-6.81% (inactive),-0.368% (inactive),0.285% (inactive),-0.312% (inactive),8.96% (inactive),0.272% (inactive),inactive,2.61% (inactive),inactive,inactive,-10.2% (inactive),inactive
O=S(=O)(O)c1ccc(N=Nc2c(O)ccc3cc(S(=O)(=O)O)ccc23)cc1,inactive,-5.34,inactive,inactive,-4.64,inactive,,-15.1,-6.14% (inactive),-0.945% (inactive),-1.77% (inactive),-7.14% (inactive),-22.3% (inactive),-13.8% (inactive),inactive,-7.92% (inactive),inactive,inactive,-13.9% (inactive),inactive
CCCCCCCCCCCCO,inactive,3.59,inactive,inactive,-12.2,inactive,inactive,-2.04,8.28% (inactive),,2.81% (inactive),-0.593% (inactive),-4.36% (inactive),-11.9% (inactive),inactive,1.35% (inactive),inactive,,-1.52% (inactive),inactive
c1ccc2cc3c(ccc4ccccc43)cc2c1,inactive,,,,4.49,inactive,inactive,-11.9,-3.27% (inactive),,,-0.566% (inactive),-18.2% (inactive),-8% (inactive),inactive,,,,-17.7% (inactive),
